Results as given in the supplement of paper PMC6555819.

Test system: VDR:RXRa (NR concentration 270 nM, RXRa partner concentration 90 nM)
Test: PBM binding z-score (relative to random genomic background probes); higher = stronger binding; sequences stand for … in GC…GCGATTGACAGCGTAGAATGAAGG
Protocol: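 Protein-binding microarray (Agilent 4x180K custom design, double-stranded 60-nt probes: 5' GC cap, 34-nt variable region, 24-nt constant primer region; full probe sequence given). Purified or IVT nuclear receptor:RXRα heterodimers (3:1 NR:RXRα, mostly 270:90 nM) or homodimers were incubated for 1 h in PBS with 2% milk and no ligand, then detected with Alexa488 antibodies. Fluorescence from o1-orientation probes (~5 replicates averaged) was converted to z-scores against 500 random hg19 background probes. Variable regions are seed direct-repeat (DR0–DR5) sites, all their single-nucleotide variants and half-site ablations.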

Row | Sequence | PBM binding z-score
1 | ACTAGCAGGCGAAGGGTCACTCAAGATTAGTCCG | 2.23
2 | TCTATTAGTCGATTAGGGCAACCGAAACAGCGGA | 0.568
3 | TCTTGTAGATCAAGCAGGTAAAGAAAGCCTGAGT | 0.212
4 | GCTTACGGGTAAAAGGTTATAGCATGAATAGAAT | 1.57
5 | GCTATTAGTTGAAAGGGGAACCGAATGATTCTCG | -0.142
6 | CTCGAAAGGTCGGTTGGGGTGAGTATACGGATAA | 3.24
7 | GATACAGCGTCAAGGCCAGAGTACGCGTATTGAT | -0.35
8 | AGAATGAGCTTATACGTAGATCAGGGAAGAAAGT | -0.451
9 | CTCGACAGGTCGTGCTCAGGTGAGTATACCAAAC | 0.597
10 | GCTTACGGGTCAAAGGTTAGAGCATGAATAGAAT | 4.84
11 | TTACCAAGGTGAGCTGGGGTCGTTGATCCAACTC | 4.15
12 | ATCTCTAGGTAAGACTCAGTTCAGTGTAGAACGC | 1.02
13 | TCAGACAGGTGAAGGTAACTCTGGTACGCAGTCG | 0.577
14 | TGAATGAGGTTAAAGCTCAGGGAACGTGGCGTCG | 1.14
15 | CCTACTGGGCCAAAGGGCATTGATTCCAATGCTC | 0.0732
16 | CCGACTGGGGCAGATAGGTTACCATACCATCCGG | -0.389
17 | TGAATGAGGTTATAAGATCGGGGAACGTTGCAAA | 0.904
18 | AATACAGGGCCACTAGGCCAGAGTAGGTACGAAT | -0.225
19 | ATCGAAAGCTCGTGAGGTGAGTATACAGAAAGGC | -0.256
20 | TCCTGTAGATCAAAGGTTAAGAAAGCCGAAGCCT | 1.44

Row | Sequence | PBM binding z-score
21 | CTAACTAGGTCATTGACAGGACAGTGAATAGTAA | 2.2
22 | CTACCAAGGTGAACAAGGTCGCTGATTACTATTC | 5.5
23 | GCTTTTAGATCAAGGTTAAGAAAGACTAAGCTAA | 0.374
24 | ATCGAAAGGTCGTGAGGTGAGTATGCAGAAAGGC | 3.57
25 | GTTCGGAGGACAAGGTCAGAGCTTTGTCCGTAGA | 1.42
26 | CCTCGGAGGACAACAGGAGGTCAGCGCTGCCAGA | 2.39
27 | AGTCAATGTTCAGGACGAGGTAACGTAAAGCACG | 0.00608
28 | GCGACTGGGGCAATGCAGGTTACCATAAGGTTGG | -0.0726
29 | ACAGACAGGTGATGATGGTAACTCAGGCTATCAT | -0.153
30 | CGAAATAGGTCATTGACAGGACAGTGAATAGTAA | 3.26
31 | TCTTGTAGATCAGCAGGTTCAGAAAGCTGGCCAA | 3.4
32 | TCTAGTAGTTGAAGGGCAACCGACGAGTCCGTTT | 0.266
33 | CCTAGTTGGTCAGGAGGTCACACCCCGGATATGA | 3.82
34 | CCTTACGGGTCACGAGGTTATACCACGACGAGCG | 5.37
35 | TCGAGTAGGGTACCAATGGGGCATTCAGCTTTCT | -0.337
36 | CGAACTAGGTCATCCAGGACACTGAATACATTGA | 5.27
37 | CCTACTGGGCCACGAAAGGTCATTGCTTCAGTGA | 4.23
38 | CCTAGAAGGCCAGGGTCACTCAAGCATTTCGCTT | 2.94
39 | TCTTGTAGAGCAATAGAGGTTAAGAAAGTGCGCT | 1.18
40 | TCTAGCAGGCCAGAGAGTCACTCAAGAGGTACGG | -0.279
